Rce1 inhib – yeast Ras-converting enzyme inhibition; Q03530; yeast membranes, quenched prenylated peptide cleavage fluorescence; calls only; 290,000 tested, 0.27% active;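 active = fall in fluorescence gain of 50% or more versus controls, with final raw signal at or below 3038400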;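 note: plate controls were neutral control wells for no effect and wells lacking membranes for full effect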
Target sequence (Q03530 whole entry, looked up): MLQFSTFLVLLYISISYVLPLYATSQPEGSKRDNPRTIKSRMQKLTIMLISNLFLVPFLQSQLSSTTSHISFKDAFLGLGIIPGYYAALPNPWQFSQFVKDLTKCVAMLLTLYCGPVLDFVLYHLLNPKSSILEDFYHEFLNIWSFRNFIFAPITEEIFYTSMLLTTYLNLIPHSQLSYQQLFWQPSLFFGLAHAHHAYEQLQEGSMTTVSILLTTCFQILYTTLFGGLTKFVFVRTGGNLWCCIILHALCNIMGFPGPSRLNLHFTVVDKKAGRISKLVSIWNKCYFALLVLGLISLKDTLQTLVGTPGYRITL
ADAM17 inh – ADAM17 inhibition, QFRET primary screen; recombinant ADAM17, EDANS/DABCYL FRET peptide cleavage; inhibition, % at 6.95 µM; 370,000 tested, 0.83% active;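 active = inhibition above the mean of compounds lying between control limits plus 3 SD, set per campaign, cut at about 8.5% in these data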;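 note: 0% = DMSO-only wells as the low control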
PLC-beta3 inh – inhibitors of human phospholipase C beta3; inhibition, % at 12.2 µM; Purified PLC-beta3, fluorogenic substrate, fluorescence; 370,000 tested, 0.18% active; AID 720704; in the data active = inhibition above about 11%;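 note: 0% = median of compound wells on plate and 100% = full blocker control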
PLCg1 inh – PLC-gamma1 (human) inhibition, primary screen | P19174 | purified PLC-gamma1, fluorogenic substrate, fluorescence | inhibition, % at 12.2 µM | 370,000 tested, 0.84% active | AID 720700; in the data active = inhibition above about 9.5%
ADAM10 inh – ADAM10 inhibition, QFRET primary screen; AID 720582; recombinant ADAM10, EDANS/DABCYL FRET peptide cleavage, 3 h; 370,000 tested, 0.62% active; inhibition, % at 7 µM;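 active = inhibition above a per-campaign cutoff equal to the mean of compounds falling between control-based bounds plus 3 SD, cut at about 20% in these data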;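 note: 0% = DMSO wells while the 100% control is not disclosed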
* hit, by the source's call; i = inactive; / = not tested or not shown; + = active, no number. An excerpt weighted towards active compounds, which were near 2.1% of everything screened.

SMILES	Rce1 inhib	ADAM17 inh	PLC-beta3 inh	PLCg1 inh	ADAM10 inh
CCN(CC)C(=O)C1=C(C)N(CCCN2CCCC2=O)C(=O)C(CC(=O)NCc2ccco2)C1 (configuration not stated)	/	-5	0	4	-19
O=C(Nc1ccc(F)c(F)c1)c1cc(S(=O)(=O)N2CCN(c3ccccn3)CC2)ccc1F	i	9.6*	8	9	10
CCCCNC(=O)C(CC)Sc1nc2sc(C(=O)OC)c(C)c2c(=O)n1N (configuration not stated)	+	-3	1	0	0
O=C(NCCc1ccc(Cl)cc1)Nc1ccc(Cl)cc1	/	-3	-5	1	-1
O=C1CC(SC(=S)C2CCCC2=O)C(=O)N1 (configuration not stated)	/	-4	-16	12*	-13
CC(=O)OC1[C@H](Oc2c(O)c(C)c3c4c2[C@@H](C)CC[C@@H]4[C@@H](C)C[C@@H]3C=C(C)C)OC[C@@H](O)[C@@H]1O (some centres not stated)	/	4	4	-2	6
C[C@@]12C(=O)N(CC3CCCO3)CC(=O)N1[C@H]1c3cc(Cl)ccc3OC[C@@H]1[C@@H]2c1ccccc1 (some centres not stated)	/	3	1	10*	11
O=C(Nc1cc(Cl)cc(Cl)c1)c1coc(=O)c(Br)c1	+	-195.7	-157.4	-154.9	i
C[C@H](NC(=O)c1nc[nH]c1C(=O)NCC(=O)OCc1ccccc1)C(=O)OC(C)(C)C	i	2	5	-1	7
C=C(C)C1(O)OC(=O)C=C1OC (configuration not stated)	+	1	3	2	-16
CC(C)(C)C(=O)C[n+]1ccc(C(N)=O)cc1	+	1	-1	-5	-13
Cc1ccc(-c2cc(C(=O)NN=Cc3cccc4ccccc34)[nH]n2)cc1C	/	2	6	8	7
CC(O)(c1ccccc1)c1nc(-c2ccc(Cl)cc2)cs1 (configuration not stated)	/	-1	2	2	11
O=C(Cc1ccccc1)Nc1nc(=O)c2ccccc2s1	i	-3	12*	2	-7
COc1ccc(CN2CCC(C(N)=O)CC2)cc1OCc1ccccc1	i	-8	-5	4	-5
Cc1ccc2c(c1)[C@H]1[C@H](CO2)[C@H](c2ccccc2)[C@]2(C)C(=O)Nc3ccc(Cl)cc3C(=O)N12	/	11*	-7	3	29*
CN1CCN(S(=O)(=O)c2ccc([N+](=O)[O-])cc2)CC1	i	-3	-2	0	3
NC(=S)N=Nc1c(O)n(Cc2ccc(F)cc2)c2ccccc12	+	-1	7	4	10
N#Cc1ccc(-c2ccco2)nc1SCc1ccccc1	i	-18	-15	-13	-68
COc1ccc(CCC(C)NC(=O)Cc2ccc(OC)c(OC)c2)c(OC)c1 (configuration not stated)	i	-2	2	2	4
CC(=O)c1c(C)[nH]c(C(=O)OCc2ccc(Br)cc2)c1C	+	1	0	4	5
CCCCN(c1ccccc1)S(=O)(=O)c1cccc2cccnc12	i	-4	2	-1	11
CC(/C=N\NC(=O)CN1CCN(S(=O)(=O)c2ccc(C)cc2)CC1)=C\c1ccccc1	+	4	0	1	8
Cn1cccc1-c1nc2ccc(NC(=O)c3ccccc3)cc2[nH]1	i	0	-15	-15	5
CC(C)N1CCN(c2ccncc2S(=O)(=O)N2CCN(C)CC2)CC1	/	-1	4	3	-14
SMILES	Rce1 inhib	ADAM17 inh	PLC-beta3 inh	PLCg1 inh	ADAM10 inh
CCN1C(=O)[C@@H]2[C@@H](c3ccc(-c4ccc(C(C)=O)cc4)cc3)N3CCC[C@@]3(C(=O)OC)[C@@H]2C1=O	i	-2	-1	-1	8
Cc1ccc(-c2nnn(CCOc3cccc(Br)c3)n2)cc1	i	0	4	3	3
N#CC1=C(c2ccccc2)/C(=C/c2ccccc2)OC1=O	i	-4	-6	-6	-7
C/C(Cl)=C\Cn1c(O)c(N=NC(N)=S)c2cc(Br)ccc21	+	2	-6	3	1
Cc1noc(C)c1NC(=O)Nc1cccc2c1O[C@H](CN(C)C(=O)Nc1ccc3c(c1)OCO3)[C@@H](C)CN([C@H](C)CO)C2=O	/	-1	-17	-9	-23
O=C(OCc1cn(Cc2ccc(F)c(F)c2)nn1)N1CCCC1	/	2	1	2	3
N#CC(C#N)=C1NC(N)=C(C#N)C(c2ccccc2)=C1C#N	+	-14	i	i	-37
CC1(C(=O)Nc2cccc(OC(F)(F)F)c2)Cc2c(-c3ccc(C(N)=O)cc3)ccnc2O1 (configuration not stated)	/	3	1	8	4
CCOC(=O)C1CCCN(S(=O)(=O)c2cc3[nH]c(=O)c(=O)[nH]c3cc2C)C1 (configuration not stated)	+	-114	-167	-127	-465
COc1ccc(C)cc1NC(=O)CN1C(=O)COc2ccc(S(=O)(=O)N3CCOCC3)cc21	+	-2	-5	0	-2
Cc1ccc(SCCN2CCN(C)CC2)cc1	i	-2	-2	1	-6
O=C(CSC1=NNC(c2ccccn2)S1)Nc1cccc(Cl)c1 (configuration not stated)	i	5	-11	-3	22*
COc1ccc(S(=O)(=O)N(C)C[C@H]2OCCCC[C@@H](C)Oc3ccc(NC(=O)CCC(F)(F)F)cc3C(=O)N([C@H](C)CO)C[C@@H]2C)cc1	/	-1	6	1	-1
CCn1c(SCC(=O)N/N=C(/C)c2ccncc2)nc2ccccc21	i	-2	1	-1	6
O=C1CN(S(=O)(=O)c2ccc([N+](=O)[O-])cc2)CC(=O)N1	+	0	-6	-1	1
CCOc1ccccc1CNC(=O)c1cc2occc2n1C	+	-5	-21	-18	-13
CCNC(=O)c1cc2c(c(-c3cccc(-c4cccc(C(=O)N(C)C)c4)c3)n1)[C@H](CCO)N(S(=O)C(C)(C)C)C2 (some centres not stated)	/	-2	-51	-35	-11
C=CC[C@@H](Cc1ccc(F)cc1)C(=O)OC[C@@H]1CCCN1C(=O)[C@H](CC=C)CC(=O)N[C@H](CO)Cc1ccccc1	/	15*	12*	9.7*	16
CC(=O)N1CCN(c2ccc(S(=O)(=O)N3CCOCC3)cc2[N+](=O)[O-])CC1	/	3	10	10.0*	-1
N#Cc1c(N2CCN(C(=O)c3ccccc3)CC2)nc(-c2ccccc2)c2c1CCCC2	+	-41	-226	-199	-107
CNC(=S)N/N=C/c1ccco1	i	2	-1	5	5
O=C(O)C1Nc2c(O)cc(Cl)c([N+](=O)[O-])c2C2C=CCC12 (configuration not stated)	i	0	7	31*	-8
